MPTP block: permeability transition pore inhibition; inhibition, % at 10 µM; 360,000 compounds, 1.4% hits; AID 602449; isolated mouse mitochondria, Ca2+ swelling absorbance, 30 min;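 active means inhibition of 50% or more, scaled per plate between neutral and stimulator controls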;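 further: 0% = DMSO wells given calcium and 100% = 1 mM EGTA wells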
Mdm2-MdmX inh: human Mdm2/MdmX binding inhibition; AID 485346; O15151+Q00987; inhibition, % at 8 µM; 330,000 compounds, 3% hits; SaOS-2 split-luciferase Mdm2/MdmX complementation, luminescence;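 active means inhibition of at least 50% at 8 µM in the primary screen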
Target sequence (O15151 whole entry, looked up): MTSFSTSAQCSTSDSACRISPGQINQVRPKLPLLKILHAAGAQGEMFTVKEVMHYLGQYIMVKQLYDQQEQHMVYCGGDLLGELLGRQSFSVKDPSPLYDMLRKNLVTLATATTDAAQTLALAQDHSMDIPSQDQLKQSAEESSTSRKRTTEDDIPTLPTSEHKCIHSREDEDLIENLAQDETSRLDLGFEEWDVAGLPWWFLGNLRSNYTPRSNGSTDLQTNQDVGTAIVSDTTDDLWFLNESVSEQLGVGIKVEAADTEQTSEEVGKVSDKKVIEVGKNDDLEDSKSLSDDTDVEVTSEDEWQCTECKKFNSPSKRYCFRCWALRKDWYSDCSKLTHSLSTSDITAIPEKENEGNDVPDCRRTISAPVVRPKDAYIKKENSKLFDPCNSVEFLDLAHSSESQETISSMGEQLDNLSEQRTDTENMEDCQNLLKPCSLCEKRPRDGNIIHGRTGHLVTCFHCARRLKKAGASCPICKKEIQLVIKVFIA
Target sequence (Q00987 whole entry, looked up): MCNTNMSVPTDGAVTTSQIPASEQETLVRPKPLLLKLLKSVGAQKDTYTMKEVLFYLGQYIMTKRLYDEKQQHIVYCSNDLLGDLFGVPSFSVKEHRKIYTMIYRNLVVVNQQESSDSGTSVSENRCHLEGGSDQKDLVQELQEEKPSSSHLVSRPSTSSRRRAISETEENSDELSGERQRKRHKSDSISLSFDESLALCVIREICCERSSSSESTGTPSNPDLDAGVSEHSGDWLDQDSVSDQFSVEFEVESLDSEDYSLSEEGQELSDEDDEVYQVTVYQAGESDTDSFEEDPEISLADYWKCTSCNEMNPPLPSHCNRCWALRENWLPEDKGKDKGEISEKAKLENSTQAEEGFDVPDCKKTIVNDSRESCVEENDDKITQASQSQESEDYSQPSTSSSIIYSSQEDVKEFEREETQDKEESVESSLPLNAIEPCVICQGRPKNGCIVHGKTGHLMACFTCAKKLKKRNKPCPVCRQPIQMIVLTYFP
tim10-1 inh: tim10-1 yeast growth inhibition. S. cerevisiae tim10-1 ts strain growth, BacTiter-Glo, 24 h. inhibition, % at 20 µM. 330,000 compounds, 2.2% hits. AID 463190;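 active means inhibition of at least 40%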;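 further: mutant grown at 25 °C; 0% = DMSO wells with yeast and 100% = wells holding no yeast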
tim23-1 inh: tim23-1 yeast growth inhibition. 330,000 compounds, 1.3% hits. S. cerevisiae tim23-1 growth, BacTiter-Glo luminescence, 24 h. inhibition, % at 20 µM;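 active means growth inhibition of the mutant yeast at or above 50%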;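 further: temperature-sensitive mutant grown at 25 °C; plate controls were DMSO-treated mutant yeast for no effect and medium wells lacking yeast for full effect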
TIM10 inh: inhibits growth of TIM10 yeast strain; S. cerevisiae TIM10 strain growth, BacTiter-Glo luminescence, 24 h; inhibition, % at 10 µM; 330,000 compounds, 1.4% hits;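 active means inhibition of 40% or more at the single tested concentration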;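 further: wild-type TIM10 isogenic control strain grown at permissive 25 °C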
Mdm2-MdmX conf: human Mdm2/MdmX binding inhibition, confirmed. shares compounds with Mdm2-MdmX inh. luminescent assay. 10,000 compounds, 55% hits. inhibition, % at 8 µM; in the data active means inhibition above about 40%
FLuc counter: full-length luciferase inhibition in Mdm2/MdmX counter-screen; shares compounds with Mdm2-MdmX inh; SaOS-2 full-length luciferase counterscreen, luminescence; inhibition, % at 8 µM; 6,200 compounds, 77% hits; AID 504607;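 active means mean inhibition at 8 µM reaching about 37%, which flags the compound as non-specific, limit read from the data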;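 further: p53-null SaOS-2 cells with luciferase driven by a doxycycline-inducible promoter; compound on cells about two nights before reading with doxycycline added after day one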
* hit, by the source's call; / = no result shown. In the library only some 6.3% were active in any assay of this set; here they are far more common.

SMILES | MPTP block | Mdm2-MdmX inh | tim10-1 inh | tim23-1 inh | TIM10 inh | Mdm2-MdmX conf | FLuc counter
COc1ccc(C(O)(CCC(C)C)C(CN2CCOCC2)c2ccc(Cl)cc2)cc1 (centres undefined) | 1 | 7 | 17 | 20 | 17 | / | /
FC(F)(F)Oc1ccccc1C(c1nnnn1C1CCCC1)N1CCN(C/C=C/c2ccccc2)CC1 (centres undefined) | 2 | / | / | / | / | / | /
CCCc1nnc(NC(=O)CCS(=O)(=O)Cc2ccccc2)s1 | -2 | 57* | -9 | 1 | 11 | 7 | /
CC(C)C[C@H]1COc2cc(N3CCC[C@@H]3CO)ccc2S(=O)(=O)N1 | -2 | / | / | / | / | / | /
CC(C)c1nc(SCC(=O)Nc2ccc(N3CCOCC3)cc2)c2ccccc2n1 | 2 | 53* | 30 | 29 | 26 | 13 | /
CC1CC2(C)Oc3ccccc3CC2C(C)C1CNCCCN(C)C (centres undefined) | -11 | 97* | 9 | -10 | 32 | 100* | 55*
CCOc1ccc(CNC(=O)c2cc3oc4ccccc4c3n2C)cc1 | 3 | 85* | -19 | 15 | -9 | 88* | 26
O=C(Nc1nnc(-c2ccccc2SCc2ccccc2F)s1)Nc1ccccc1F | 3 | 79* | -15 | -15 | -7 | 66* | 101*
COc1cc(OC)cc(C(=O)NC(=S)Nc2ccc3c4c(cccc24)CC3)c1 | 3 | 11 | 9 | -7 | 22 | / | /
CCCCCCN1C[C@@H](n2cc(COC(=O)c3ccccc3)nn2)[C@H](O)C[C@@H]1c1ccc(OC)cc1 | 0 | / | / | / | / | / | /
COc1ccc(CN2C(=O)C(CC(=O)NCCCCc3ccccc3)CC(C(=O)N(C)C)=C2C)cc1 (centres undefined) | -1 | / | / | / | / | / | /
Cc1cc(N2CCN(C(=O)c3[nH]c(C(F)(F)F)nc3-c3ccccc3)CC2)c2ccccc2n1 | 0 | / | / | / | / | / | /
COc1ccc(Nc2nc(-c3sc(C)nc3C)cs2)c(OC)c1 | 1 | 65* | -9 | 42 | 1 | 56* | 63*
Cc1ccc(NC(=O)NCC2CC2(Cl)Cl)cc1 (centres undefined) | 0 | -59 | -16 | 4 | -23 | / | /
CC1(C(=O)NS(=O)(=O)c2cccc(C#N)c2)CCN1C(=O)Cc1ccccc1Cl (centres undefined) | 0 | / | / | / | / | / | /
Cc1cc(C)c2nc(NNC(=O)c3ccc(S(=O)(=O)N4CC(C)CC(C)C4)cc3)sc2c1 (centres undefined) | 10 | 84* | 8 | 25 | -9 | 70* | 23
COc1ccc(NC(=O)NNC(=O)c2ccc(-c3ccccc3)cc2)cc1 | 1 | 59* | 5 | 13 | 1 | 28 | /
COC(=O)c1c[nH]c2c1-c1cc(C(=O)OCc3ccccc3)n(S(=O)(=O)c3ccc(C)cc3)c1C(=O)C2=O | 0 | / | / | / | / | / | /
CC(C)N(C)c1ncnc2c1ncn2[C@H]1CN(CCN2CCOCC2)C[C@@H](CO)O1 | 2 | / | / | / | / | / | /
CC(C)(C)Nc1nc(Cl)nc(Nc2ccccc2)n1 | 0 | -124 | -5 | 48 | 1 | / | /
COc1cc(CNC(C)(C)CO)cc(Br)c1OCc1ccc(Cl)cc1Cl | 12 | 55* | 3 | 10 | 19 | 40* | 102*
CCN(CC)C(=O)C1=C(C)N(Cc2ccc(C(C)(C)C)cc2)C(=O)C(CC(=O)NCc2ccco2)C1 (centres undefined) | 0 | / | / | / | / | / | /
COc1cccc(C(NC(C)=O)c2nc(-c3ccc4c(c3)OCO4)cs2)c1 (centres undefined) | -1 | / | / | / | / | / | /
CCCCCc1cc(=O)oc2c(C(CCN3CCCC(C)C3)c3ccc(OC)cc3)c(OC)cc(OC)c12 (centres undefined) | 3 | 86* | 35 | 42 | 12 | 42* | 50*
Cc1cc(C)cc(C(O)c2ncc(-c3ccccc3C)[nH]2)c1 (centres undefined) | 3 | / | / | / | / | / | /
SMILES | MPTP block | Mdm2-MdmX inh | tim10-1 inh | tim23-1 inh | TIM10 inh | Mdm2-MdmX conf | FLuc counter
Cc1cc(=O)[nH]c(N/N=C/c2ccccn2)n1 | 0 | 80* | -8 | -5 | 8 | 78* | 59*
O=C(CN(c1ccc(Br)cc1)S(=O)(=O)c1ccc(Cl)c([N+](=O)[O-])c1)NCCc1ccccc1 | 6 | 34 | 1 | -7 | -4 | / | /
CC(OC(=O)/C=C/c1ccc2ccccc2n1)C(=O)Nc1ccc(S(N)(=O)=O)cc1 (centres undefined) | 1 | 72* | -4 | -1 | -23 | 49* | 66*
Cc1cc(Cl)n2ncc(-c3ccccc3)c2n1 | 3 | 63* | 29 | 21 | 20 | 8 | /
CS(=O)(=O)c1ccc2nc(NC(=O)CCS(=O)(=O)c3ccccc3)sc2c1 | -4 | 78* | 8 | 8 | 19 | 73* | 84*
Cc1ccc(NC(=O)/C(C#N)=C/c2cn(CC(=O)NCc3ccco3)c3ccccc23)cc1C | 4 | 68* | 14 | 6 | -5 | 50* | 75*
COc1ccc(-c2cn3c(C)c(C(=O)N4CCN(c5ccc(F)cc5)CC4)sc3n2)cc1 | -1 | 10 | 8 | 8 | 6 | / | /
COc1cccc(N2CCN(c3nc(-c4ccccc4C)cc(=O)[nH]3)CC2)c1 | 1 | 95* | 22 | 43 | 17 | 76* | 81*
COc1cc(/C=N/Nc2nc(Nc3ccccc3)nc(N3CCOCC3)n2)ccc1OC(=O)c1ccco1 | 2 | 52* | 30 | 22 | 25 | 21 | /
Cc1ccc(C(=O)NC2c3ccccc3-c3ccccc32)cc1 | 1 | 59* | -8 | 5 | -18 | 58* | 54*
COc1cccc(NC(=O)CN2CCC(NC(=O)c3ccccc3C)CC2)c1 | 0 | / | / | / | / | / | /
C[C@H](NC(=O)C1CCN(S(=O)(=O)c2ccccc2)CC1)C(=O)NCc1ccncc1 | 1 | / | / | / | / | / | /
O=C(c1cc(-c2ccccc2Cl)nc2ccccc12)N1CCN(c2ccccc2O)CC1 | -1 | 26 | 23 | 40 | 20 | / | /
CCc1nc2ccc(C(=O)Nc3cccc(OC)c3)cn2c1N(C)Cc1ccc(OC)cc1 | 0 | / | / | / | / | / | /
O=C(c1ccc(-n2cnnn2)cc1)N(C1CCCCC1)C1CCCCC1 | 1 | -33 | 18 | 7 | 22 | / | /
CCCCc1nnc(NC(=O)CCS(=O)(=O)Cc2ccccc2)s1 | -1 | -14 | 11 | 11 | 7 | / | /
NC(=O)CCC(C(=O)O)N1C(=O)C2C3CCC(C3)C2C1=O (centres undefined) | -1 | / | / | / | / | / | /
CCc1nnc(NC(=O)CCS(=O)(=O)c2ccccc2)s1 | -2 | 51* | 6 | 11 | -7 | 24 | /
COC(=O)C1(C(=O)OC)C/C=C\CCN(S(=O)(=O)c2ccccc2[N+](=O)[O-])CC1 | -1 | / | / | / | / | / | /
CCc1cc(-c2[nH]ncc2-c2ccc3c(c2)OCO3)c(O)cc1O | 5 | 78* | -7 | 12 | 16 | 73* | 38*
CCN(CC)c1ccc(C(=O)OCC(=O)Nc2cc3oc4ccccc4c3cc2OC)cc1 | 1 | 51* | 5 | 0 | 3 | 26 | /
Cc1ccc(OCCn2cc(C(=S)N3CCCC3)c3ccccc32)cc1C | -1 | 96* | 27 | -7 | 26 | 91* | 54*

Screens (PubChem BioAssay)
